# Reference: paper PMC7862700, “An all-to-all approach to the identification of sequence-specific readers for epigenetic DNA modifications on cytosine”
# How the values were obtained:
# Test in all cases: DAPPL (digital affinity profiling via proximity ligation, sequencing); 10 mM Tris-HCl pH 7.5, 50 mM NaCl, 1 mM DTT, 4% glycerol, room temperature, 30 min; GST-TFs on glutathione beads, 16-mer random dsDNA library, 0.1% formaldehyde crosslink after washing; high values mean tight binding
# Conditions in all cases: protein: recombinant; tags: N-terminal GST; dsDNA, one strand shown
# ELK1 = biological target: T1, ELK1 (Homo sapiens, UniProt P19419 1-428)
# T1 sequence: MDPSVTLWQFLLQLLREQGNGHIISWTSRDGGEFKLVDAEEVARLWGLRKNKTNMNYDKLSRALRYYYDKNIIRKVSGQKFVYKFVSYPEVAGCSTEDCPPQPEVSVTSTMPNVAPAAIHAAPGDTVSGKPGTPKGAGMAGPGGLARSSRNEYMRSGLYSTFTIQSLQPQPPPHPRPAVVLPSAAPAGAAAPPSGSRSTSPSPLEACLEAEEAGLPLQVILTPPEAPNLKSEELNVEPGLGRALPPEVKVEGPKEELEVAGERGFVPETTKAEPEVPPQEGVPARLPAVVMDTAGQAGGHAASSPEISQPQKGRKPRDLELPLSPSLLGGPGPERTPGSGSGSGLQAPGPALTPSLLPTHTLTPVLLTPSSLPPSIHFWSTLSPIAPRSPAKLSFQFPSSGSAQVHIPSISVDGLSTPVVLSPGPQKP
# Method in brief: (§1)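 GST fusions of human transcription factors were expressed in yeast and captured with glutathione beads. Once given DNA barcodes and pooled alongside a tag-only sample, they were incubated for 30 min at room temperature with 200 nmole of a random double-stranded 16-mer DNA library in Tris/NaCl/DTT/glycerol buffer, then washed, crosslinked (0.1% formaldehyde), proximity-ligated, PCR-amplified and sequenced on an Illumina NextSeq500. The binding signal of each hexamer is its read frequency for a factor divided by its frequency for the tag-only sample.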
# GABPA = biological target: T2, GABPA (Homo sapiens, UniProt Q06546 1-454)
# T2 sequence: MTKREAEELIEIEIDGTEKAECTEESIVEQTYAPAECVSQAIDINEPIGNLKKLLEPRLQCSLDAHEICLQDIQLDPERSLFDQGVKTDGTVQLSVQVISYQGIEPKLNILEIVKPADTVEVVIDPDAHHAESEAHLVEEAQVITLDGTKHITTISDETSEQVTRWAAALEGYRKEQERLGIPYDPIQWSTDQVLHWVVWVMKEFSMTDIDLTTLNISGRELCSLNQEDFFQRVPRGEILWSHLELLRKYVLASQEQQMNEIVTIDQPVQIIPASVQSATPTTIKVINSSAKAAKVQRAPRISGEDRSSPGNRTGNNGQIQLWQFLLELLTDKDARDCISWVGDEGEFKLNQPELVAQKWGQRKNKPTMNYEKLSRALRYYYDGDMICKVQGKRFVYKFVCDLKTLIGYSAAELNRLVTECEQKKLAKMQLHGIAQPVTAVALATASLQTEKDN
# Method in brief: as §1
# ELF1 = ELF1 (Homo sapiens, UniProt P32519 1-619)
# Sequence of ELF1 (P32519 whole entry): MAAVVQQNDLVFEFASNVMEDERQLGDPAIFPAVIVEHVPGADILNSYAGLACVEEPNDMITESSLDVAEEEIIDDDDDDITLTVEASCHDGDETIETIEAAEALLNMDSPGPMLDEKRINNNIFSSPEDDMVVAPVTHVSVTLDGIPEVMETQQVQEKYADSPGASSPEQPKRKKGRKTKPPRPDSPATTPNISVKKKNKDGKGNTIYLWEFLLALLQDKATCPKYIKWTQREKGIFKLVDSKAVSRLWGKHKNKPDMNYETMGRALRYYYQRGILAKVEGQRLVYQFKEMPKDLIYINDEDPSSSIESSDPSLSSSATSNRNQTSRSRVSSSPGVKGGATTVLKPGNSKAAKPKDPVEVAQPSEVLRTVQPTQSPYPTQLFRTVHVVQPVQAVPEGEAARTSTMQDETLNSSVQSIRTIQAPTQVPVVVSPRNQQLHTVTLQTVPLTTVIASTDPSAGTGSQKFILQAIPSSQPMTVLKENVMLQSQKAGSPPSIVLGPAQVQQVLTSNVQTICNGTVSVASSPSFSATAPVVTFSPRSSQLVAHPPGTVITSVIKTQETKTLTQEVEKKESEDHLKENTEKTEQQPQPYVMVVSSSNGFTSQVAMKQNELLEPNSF
# Method in brief: as §1
# EHF = biological target: T3, EHF (Homo sapiens, UniProt Q9NZC4 1-300)
# T3 sequence: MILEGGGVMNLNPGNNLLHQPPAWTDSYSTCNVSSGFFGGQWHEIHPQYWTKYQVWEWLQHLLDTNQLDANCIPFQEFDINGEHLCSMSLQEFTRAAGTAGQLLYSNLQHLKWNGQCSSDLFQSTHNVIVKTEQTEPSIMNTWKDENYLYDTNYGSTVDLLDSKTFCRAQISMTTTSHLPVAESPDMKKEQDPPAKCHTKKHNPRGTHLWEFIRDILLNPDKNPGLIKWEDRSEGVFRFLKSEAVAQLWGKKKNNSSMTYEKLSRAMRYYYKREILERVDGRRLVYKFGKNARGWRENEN
# Method in brief: as §1
# SPIB = SPIB (Homo sapiens, UniProt Q01892 1-262)
# Sequence of SPIB (Q01892 whole entry): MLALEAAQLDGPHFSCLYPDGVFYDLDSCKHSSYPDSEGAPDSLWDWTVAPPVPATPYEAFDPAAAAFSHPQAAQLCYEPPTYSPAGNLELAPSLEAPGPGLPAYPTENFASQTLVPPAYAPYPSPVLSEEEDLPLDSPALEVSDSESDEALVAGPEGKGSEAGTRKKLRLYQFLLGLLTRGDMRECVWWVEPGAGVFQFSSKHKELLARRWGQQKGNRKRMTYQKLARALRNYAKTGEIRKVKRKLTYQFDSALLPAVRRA
# Method in brief: as §1
# ETV5 = ETV5 (Homo sapiens, UniProt P41161 1-510)
# Sequence of ETV5 (P41161 whole entry): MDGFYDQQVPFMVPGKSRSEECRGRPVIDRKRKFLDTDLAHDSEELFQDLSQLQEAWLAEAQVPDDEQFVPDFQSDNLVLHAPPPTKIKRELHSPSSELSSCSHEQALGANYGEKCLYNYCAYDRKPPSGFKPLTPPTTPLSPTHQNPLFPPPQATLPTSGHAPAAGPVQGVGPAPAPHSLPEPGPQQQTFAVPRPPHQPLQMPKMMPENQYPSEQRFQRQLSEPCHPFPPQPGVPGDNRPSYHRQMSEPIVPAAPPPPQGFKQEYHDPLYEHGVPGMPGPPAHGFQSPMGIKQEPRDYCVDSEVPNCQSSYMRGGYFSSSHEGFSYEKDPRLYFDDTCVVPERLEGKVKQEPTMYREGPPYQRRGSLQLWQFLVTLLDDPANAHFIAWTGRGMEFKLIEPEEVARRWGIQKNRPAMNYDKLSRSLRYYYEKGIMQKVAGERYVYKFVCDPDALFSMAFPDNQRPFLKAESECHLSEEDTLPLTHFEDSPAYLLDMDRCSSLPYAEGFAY
# Method in brief: as §1
# ELF4 = ELF4 (Homo sapiens, UniProt Q99607 1-663)
# Sequence of ELF4 (Q99607 whole entry): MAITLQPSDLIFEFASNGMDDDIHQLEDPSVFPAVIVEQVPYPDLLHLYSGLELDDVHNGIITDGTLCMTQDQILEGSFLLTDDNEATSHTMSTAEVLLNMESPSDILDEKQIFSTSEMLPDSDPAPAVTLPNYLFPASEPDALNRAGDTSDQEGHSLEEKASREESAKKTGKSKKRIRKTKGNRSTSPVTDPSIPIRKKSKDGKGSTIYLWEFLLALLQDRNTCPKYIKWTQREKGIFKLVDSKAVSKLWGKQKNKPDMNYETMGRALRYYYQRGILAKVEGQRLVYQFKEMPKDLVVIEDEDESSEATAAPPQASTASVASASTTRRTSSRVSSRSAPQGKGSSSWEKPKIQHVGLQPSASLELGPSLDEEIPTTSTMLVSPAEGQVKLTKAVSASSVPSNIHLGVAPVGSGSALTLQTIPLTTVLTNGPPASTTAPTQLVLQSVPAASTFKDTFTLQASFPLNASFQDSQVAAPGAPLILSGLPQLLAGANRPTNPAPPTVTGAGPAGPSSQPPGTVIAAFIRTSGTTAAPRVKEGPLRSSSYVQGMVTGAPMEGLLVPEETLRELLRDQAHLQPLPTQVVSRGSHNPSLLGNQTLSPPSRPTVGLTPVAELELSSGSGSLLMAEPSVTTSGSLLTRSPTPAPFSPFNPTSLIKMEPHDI
# Method in brief: as §1
# ELK4 = biological target: T4, ELK4 (Homo sapiens, UniProt P28324-2 1-405)
# T4 sequence: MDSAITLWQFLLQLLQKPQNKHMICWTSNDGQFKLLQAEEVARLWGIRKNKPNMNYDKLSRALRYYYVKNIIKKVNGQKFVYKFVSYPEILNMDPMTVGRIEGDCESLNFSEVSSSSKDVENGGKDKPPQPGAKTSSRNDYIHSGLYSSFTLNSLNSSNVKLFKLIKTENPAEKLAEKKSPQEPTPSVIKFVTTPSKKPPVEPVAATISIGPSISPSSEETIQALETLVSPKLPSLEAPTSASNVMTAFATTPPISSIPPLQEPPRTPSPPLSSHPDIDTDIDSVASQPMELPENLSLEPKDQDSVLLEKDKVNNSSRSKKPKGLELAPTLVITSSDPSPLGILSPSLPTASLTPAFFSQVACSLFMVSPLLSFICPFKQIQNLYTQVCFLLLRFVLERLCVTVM
# Method in brief: as §1
# ELF3 = biological target: T5, ELF3 (Homo sapiens, UniProt P78545 1-371)
# T5 sequence: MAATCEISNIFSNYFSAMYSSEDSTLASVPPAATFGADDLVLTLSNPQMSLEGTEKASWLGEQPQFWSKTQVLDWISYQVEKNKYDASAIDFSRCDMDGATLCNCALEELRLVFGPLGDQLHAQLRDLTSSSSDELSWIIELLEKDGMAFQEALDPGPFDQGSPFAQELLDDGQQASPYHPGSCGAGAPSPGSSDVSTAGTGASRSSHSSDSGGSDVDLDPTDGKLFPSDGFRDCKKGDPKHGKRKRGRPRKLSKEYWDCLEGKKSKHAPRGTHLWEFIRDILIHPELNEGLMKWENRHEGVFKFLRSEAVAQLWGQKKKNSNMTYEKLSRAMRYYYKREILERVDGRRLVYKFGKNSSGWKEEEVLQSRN
# Method in brief: as §1
# ETV1 = ETV1 (Homo sapiens, UniProt P50549 1-477)
# Sequence of ETV1 (P50549 whole entry): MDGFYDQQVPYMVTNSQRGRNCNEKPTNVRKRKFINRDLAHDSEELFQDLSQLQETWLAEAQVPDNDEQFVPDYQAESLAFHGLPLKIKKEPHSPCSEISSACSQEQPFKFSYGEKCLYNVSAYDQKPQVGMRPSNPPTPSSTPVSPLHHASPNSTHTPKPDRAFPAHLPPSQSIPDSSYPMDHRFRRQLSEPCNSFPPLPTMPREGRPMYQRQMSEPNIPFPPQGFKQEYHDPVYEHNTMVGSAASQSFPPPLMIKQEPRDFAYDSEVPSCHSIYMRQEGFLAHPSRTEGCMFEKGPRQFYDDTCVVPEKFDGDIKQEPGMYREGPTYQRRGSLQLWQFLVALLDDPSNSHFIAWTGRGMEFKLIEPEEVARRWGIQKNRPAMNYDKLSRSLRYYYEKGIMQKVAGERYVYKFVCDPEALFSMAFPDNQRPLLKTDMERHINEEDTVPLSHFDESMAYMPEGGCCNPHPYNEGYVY
# Method in brief: as §1
# ERF = biological target: T6, ERF (Homo sapiens, UniProt P50548 1-548)
# T6 sequence: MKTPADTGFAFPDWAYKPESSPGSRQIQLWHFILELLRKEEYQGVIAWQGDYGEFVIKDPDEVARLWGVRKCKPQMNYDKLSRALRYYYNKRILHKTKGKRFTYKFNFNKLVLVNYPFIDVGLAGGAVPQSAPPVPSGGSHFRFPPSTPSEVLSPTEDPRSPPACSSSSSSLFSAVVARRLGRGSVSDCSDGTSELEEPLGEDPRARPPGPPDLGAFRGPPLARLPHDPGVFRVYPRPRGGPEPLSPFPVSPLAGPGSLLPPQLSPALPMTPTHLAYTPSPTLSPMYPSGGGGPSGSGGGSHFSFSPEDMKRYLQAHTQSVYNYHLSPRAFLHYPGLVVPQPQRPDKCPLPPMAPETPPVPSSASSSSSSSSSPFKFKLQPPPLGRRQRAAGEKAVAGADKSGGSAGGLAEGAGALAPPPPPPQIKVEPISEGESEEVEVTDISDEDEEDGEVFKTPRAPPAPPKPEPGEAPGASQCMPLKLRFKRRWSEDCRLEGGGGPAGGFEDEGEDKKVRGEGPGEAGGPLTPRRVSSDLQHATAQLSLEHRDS
# Method in brief: as §1
# ETV3L = biological target: T7, ETV3L (Homo sapiens, UniProt Q6ZN32 1-361)
# T7 sequence: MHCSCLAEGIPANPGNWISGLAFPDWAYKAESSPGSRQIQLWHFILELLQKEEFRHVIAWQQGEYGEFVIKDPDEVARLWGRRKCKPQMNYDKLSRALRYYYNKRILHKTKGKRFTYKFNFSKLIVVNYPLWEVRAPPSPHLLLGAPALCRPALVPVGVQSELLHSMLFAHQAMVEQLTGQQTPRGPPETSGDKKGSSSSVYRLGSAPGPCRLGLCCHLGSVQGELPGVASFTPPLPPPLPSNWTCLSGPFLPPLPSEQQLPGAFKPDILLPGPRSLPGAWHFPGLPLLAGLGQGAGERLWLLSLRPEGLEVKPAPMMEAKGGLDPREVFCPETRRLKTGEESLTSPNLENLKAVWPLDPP
# Method in brief: as §1
# ETS2 = biological target: T8, ETS2 (Homo sapiens, UniProt P15036 1-469)
# T8 sequence: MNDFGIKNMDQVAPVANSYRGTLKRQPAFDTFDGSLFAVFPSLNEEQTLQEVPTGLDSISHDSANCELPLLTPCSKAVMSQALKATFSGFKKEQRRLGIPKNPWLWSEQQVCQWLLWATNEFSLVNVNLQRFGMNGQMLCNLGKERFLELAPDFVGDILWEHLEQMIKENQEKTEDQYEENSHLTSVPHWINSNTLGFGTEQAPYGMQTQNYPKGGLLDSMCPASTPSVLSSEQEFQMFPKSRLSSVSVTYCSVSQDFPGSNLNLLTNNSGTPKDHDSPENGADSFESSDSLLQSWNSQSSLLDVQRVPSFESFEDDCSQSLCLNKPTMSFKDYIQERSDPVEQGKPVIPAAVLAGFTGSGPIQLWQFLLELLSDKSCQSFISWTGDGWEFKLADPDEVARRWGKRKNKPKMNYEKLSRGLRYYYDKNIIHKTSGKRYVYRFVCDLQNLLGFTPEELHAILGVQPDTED
# Method in brief: as §1
# SPDEF = biological target: T9, SPDEF (Homo sapiens, UniProt O95238 1-335)
# T9 sequence: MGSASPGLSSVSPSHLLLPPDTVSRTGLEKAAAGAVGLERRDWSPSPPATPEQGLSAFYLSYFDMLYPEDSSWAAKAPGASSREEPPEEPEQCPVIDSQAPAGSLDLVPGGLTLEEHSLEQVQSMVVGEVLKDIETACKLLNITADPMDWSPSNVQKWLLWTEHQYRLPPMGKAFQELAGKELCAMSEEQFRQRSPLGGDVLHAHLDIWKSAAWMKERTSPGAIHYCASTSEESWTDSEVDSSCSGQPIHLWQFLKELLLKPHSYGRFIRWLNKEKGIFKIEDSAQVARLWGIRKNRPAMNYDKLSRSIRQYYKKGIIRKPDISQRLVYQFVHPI
# Method in brief: as §1
# ETV3 = biological target: T10, ETV3 (Homo sapiens, UniProt P41162-2 1-143)
# T10 sequence: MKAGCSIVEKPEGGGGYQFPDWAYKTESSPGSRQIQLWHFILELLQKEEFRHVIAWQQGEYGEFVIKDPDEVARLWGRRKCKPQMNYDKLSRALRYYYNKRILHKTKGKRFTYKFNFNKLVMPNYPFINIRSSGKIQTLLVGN
# Method in brief: as §1
sequence,measurement,setting,value
TGCAAG,binding signal,ELK1,"1.11 fold enrichment (6-mer frequency, TF over GST control)"
same,binding signal,GABPA,"1.07 fold enrichment (6-mer frequency, TF over GST control)"
same,binding signal,ELF1,"1.01 fold enrichment (6-mer frequency, TF over GST control)"
same,binding signal,EHF,"1.02 fold enrichment (6-mer frequency, TF over GST control)"
same,binding signal,SPIB,"1.04 fold enrichment (6-mer frequency, TF over GST control)"
same,binding signal,ETV5,"1.07 fold enrichment (6-mer frequency, TF over GST control)"
same,binding signal,ELF4,"1.05 fold enrichment (6-mer frequency, TF over GST control)"
same,binding signal,ELK4,"1.07 fold enrichment (6-mer frequency, TF over GST control)"
same,binding signal,ELF3,"1.15 fold enrichment (6-mer frequency, TF over GST control)"
same,binding signal,ETV1,"1.03 fold enrichment (6-mer frequency, TF over GST control)"
same,binding signal,ERF,"1.01 fold enrichment (6-mer frequency, TF over GST control)"
same,binding signal,ETV3L,"1.11 fold enrichment (6-mer frequency, TF over GST control)"
same,binding signal,ETS2,"1.12 fold enrichment (6-mer frequency, TF over GST control)"
same,binding signal,SPDEF,"1.11 fold enrichment (6-mer frequency, TF over GST control)"
same,binding signal,ETV3,"1.07 fold enrichment (6-mer frequency, TF over GST control)"
